Data published in PubChem BioAssay AID504832 (National Center for Advancing Translational Sciences (NCATS), 2011).
The campaign covered roughly 310,000 compounds. About 18,000 (5.8%) were called active. Not shown: some 22% with an inconclusive outcome. This excerpt belongs to a sample that is enriched for actives. Values without a mark were called inactive. Calls come from the whole dose curve; as a rule, active = well fitted inhibition curve with a large enough effect; inconclusive = small, poorly fitted or top-dose-only effect, or another doubt; inactive = no such curve, though single readings can be large or run the other way.

Experiment: Primary qHTS for delayed death inhibitors of the malarial parasite plastid, 48 hour incubation
Details: P. falciparum luciferase growth in erythrocytes; series mostly up to 28.7 µM; activity change, negative = inhibition: at the top concentration
In short: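 Parasite viability was followed by luminescence of a genomically integrated firefly luciferase. Cultures held 0.1% parasitemia at 2% hematocrit (final), incubated under 5% CO2 at 37 C.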
% is set by controls: 0 for no effect and ±100 for the full control effect; potency is the fitted concentration of half-maximal effect.

SMILES	activity change, negative = inhibition	Potency
Cc1sc2ncn(CC(=O)NCCN(C)C)c(=O)c2c1S(=O)(=O)N1CCC(C)CC1	4.82%	–
O=C(CCCN1C(=O)/C(=C\c2ccco2)SC1=S)Nc1cccc2ccccc12	5.18%	–
CCc1nc2nc(C)c(NS(=O)(=O)c3ccc4c(c3)CCCC4)c(=O)n2[nH]1	8.15%	–
CN1C(=O)[C@H]2[C@@H](C3CC3)N3C(=O)CN(Cc4ccccc4)C(=O)[C@@]3(C)[C@H]2C1=O	27.4%	–
Cc1cccc(OCC(=O)Nc2ccc(C(=O)O)cc2NC(=O)COc2cccc(C)c2)c1	24%	–
Cc1csc(SCC(=O)N(c2ccccc2)C(C)C)n1	–	10.4 µM (active)
COCCn1c(C)cc(C(=O)COC(=O)CNC(=O)c2ccco2)c1C	21.6%	–
Cc1cc(C)nc(N/N=C/c2ccc([N+](=O)[O-])o2)n1	-1.43% [at 0.00184 µM]	–
Cc1ccc(COC(=O)CN2C(=O)NC3(CCCC3)C2=O)cc1	-11.2%	–
O=c1c2ccccc2ncn1/N=C/c1ccccc1	280%	–
O=C(Nc1cccc(F)c1)[C@@H]1CCCN1	-9.54%	–
CCc1nnc(NS(=O)(=O)c2ccc(N=Cc3c(C)[nH]n(-c4ccc(C)cc4)c3=O)cc2)s1	1.12%	–
COc1ccc(CCNC(=O)COc2ccc3c(c2)OCO3)cc1	8.33%	–
CCCCC(=O)Nc1nnc(S(=O)(=O)N(C)Cc2ccco2)s1	21.1%	–
C(=N\N1CCN(c2ccccn2)CC1)/C1=C(N2CCOCC2)C(=C/c2ccccc2)/CC1	–	10.4 µM (active)
O=C(COC(=O)/C=C/c1ccc(OC(F)F)cc1)NC1CCCCC1	-13.5%	–
C/C(=N\NC(=O)Cc1ccc(Br)cc1)c1cccnc1	3.03%	–
CN(C)/C=C/C(=O)c1ccccc1F	-0.84%	–
O=C(CN1CCOCC1)Nc1c(Cl)cc(Cl)cc1Cl	19.4%	–
COc1ccc(N2CCN(C(=O)c3ccc(N4CCCCS4(=O)=O)cc3)CC2)cc1	-9.38%	–
COc1cc(NS(=O)(=O)c2ccc(NC(=S)NC(=O)c3ccccc3)cc2)nc(OC)n1	13.7%	–
COc1ccc(C(=O)Nc2ccccc2C(=O)N2CCN(c3ccccc3)CC2)cc1	-16.5%	–

SMILES	activity change, negative = inhibition	Potency
COc1ccc(CCNC(=O)c2nnc(CS(=O)(=O)c3ccccc3)o2)cc1OC	–	2.33 µM (active)
CCCOc1cccc(C(=O)Nc2ccccc2C(=O)N2CCN(C)CC2)c1	30.4%	–
COc1ccc(-n2c(C)cc(C(=O)COC(=O)c3cc(OC)c(OC)cc3NC(=O)c3cccs3)c2C)cc1	–	4.15 µM (active)
O=C1c2cccc(OCC(=O)N3N=C(c4cccs4)CC3c3ccc(F)cc3)c2CCN1Cc1ccccc1 (stereo unspecified)	–	7.38 µM (active)
Cc1ccnc(N2CCCC(C(=O)NC3CC3)C2)n1 (stereo unspecified)	-1.35%	–
CCOC(=O)CC1C(=O)NCCN1c1nc2c(C)cccn2c(=O)c1/C=C1\SC(=S)N(C(C)CC)C1=O (stereo unspecified)	–	8.28 µM (active)
O=C(NCCCN1CCCC1=O)c1ccc(S(=O)(=O)Nc2ccccc2)cc1	-8.62%	–
Cc1ccc(NC(=O)C/C(N)=N/O)cc1Cl	2.93%	–
CCN(CC)S(=O)(=O)c1ccc(N2CC(C(=O)NCc3cccnc3)CC2=O)cc1 (stereo unspecified)	-16.4%	–
CC(=O)Nc1ccc(N2C(=O)CC(Sc3nccc(C)n3)C2=O)cc1 (stereo unspecified)	120%	–
CC1CCc2sc3nc(N4CCN(CCO)CC4)n4ncnc4c3c2C1 (stereo unspecified)	17.3%	–
Cn1nc(C(F)(F)F)c2cc(NC(=O)OCC(C)(C)C)sc21	–	2.33 µM (active)
O=C(CN1C(=O)NC2(CCCC2)C1=O)OCCOc1ccc(F)cc1	80.6%	–
O=C(CSc1ncccn1)N1CCCC1	15.9%	–
O=C(N/N=C/c1cccc(OCc2ccccc2)c1)c1ccc(Br)o1	–	9.28 µM (active)
CC(=O)N/C(=N/c1nc(C)cc(C)n1)Nc1ccc(F)cc1F	-15.7%	–
O=C(CNC(=O)OCc1ccccc1)NC1CCCCNC1=O (stereo unspecified)	0.406%	–
CCc1nc(N2CCN(c3nc(C)cc(C)n3)CC2)c2oc3ccccc3c2n1	16.9%	–
Fc1ccc2[nH]c3c(N4CCN(Cc5ccc6c(c5)OCO6)CC4)ncnc3c2c1	–	5.22 µM (active)
CC1CCCCN1CC(=O)NCc1ccc2c(c1)OCO2 (stereo unspecified)	13.3%	–
CCCCc1ccc(NC(=S)NCCCN2CCOCC2)cc1	-23.5%	–
COc1cc(NC(=O)c2cccs2)ccc1NC(=O)c1ccccc1Cl	-28.4%	–

SMILES	activity change, negative = inhibition	Potency
CCCNC(=O)c1onc(CSc2ccc(F)cc2)c1C(=O)NC(C)C	–	9.28 µM (active)
CC(=O)NC12CC3CC(C1)CC(C(=O)N1CCN(C(=O)c4ccco4)CC1)(C3)C2	85.7%	–
O=C(O)c1cc(S(=O)(=O)N(Cc2ccccc2)c2ccccc2)ccc1Cl	0.616%	–
CC(OC(=O)CNC(=O)c1ccc(Cl)c([N+](=O)[O-])c1)C(=O)NCc1ccco1 (stereo unspecified)	2.5%	–
C/C(CC(=O)Nc1ccc(N(C)C)cc1)=N\NC(=O)c1ccccc1F	139%	–
CCC1=Nc2cc(C(=O)NCCN3CCCC3)ccc2Sc2ccc(C)cc21	–	10.4 µM (active)
O=C(CN1CCOC1=O)N1CCCC(Nc2ccc(F)c(F)c2)C1 (stereo unspecified)	0.222%	–
Cc1ccc(S(=O)(=O)Nc2nc(C)cc(N/N=C/c3ccc(O)cc3)n2)cc1	29.3%	–
CC(C)c1nnc(NC(=O)CCC(=O)N2CCN(c3cccc(Cl)c3)CC2)s1	6.01%	–
CCCC(=O)N1CCC(CCC(=O)NC2CC2)CC1	40.2%	–
O=C(COC(=O)c1ccccc1Cl)NC1CCCCCCC1	16.5%	–
COc1cc2c(cc1NC(=O)COC(=O)/C=C/c1ccccc1)oc1ccccc12	19.8%	–
Cc1cc(N2C(=O)C(O)=C(C(=O)c3ccc(C)o3)C2c2ccc(OCc3ccccc3)cc2)no1 (stereo unspecified)	5.29%	–
COC(=O)c1c(NC(=O)COc2ccc(Cl)cc2Cl)sc2c1CC(C)(C)NC2(C)C	–	8.28 µM (active)
CCCc1cc(=O)oc2c(C)c(OC(C)C(=O)NCC(O)c3ccccc3)ccc12 (stereo unspecified)	-26.5%	–
COc1cccc(-c2cc(C(=O)N3CCN(c4ccccc4OC)CC3)no2)c1	-0.672%	–
COc1ccc(OC)c(-c2csc(NC(=O)COC(=O)C3CC3)n2)c1	9.21%	–
Cc1cccc(C)c1OCCN1CCOCC1	12.2%	–
N#C/C(=C\C1=C(N2CCOCC2)C(=C\c2ccccc2)/CC1)C(=O)Nc1ccccc1F	-23.8%	–
Cc1ccc(C(=O)Nc2ccn(C)n2)cc1	4.9%	–
Cc1ccc(CS(=O)Cc2ccc(C(=O)N3CCOCC3)o2)cc1 (stereo unspecified)	3.7%	–
COc1cc(CNCc2ccc(OC)c3ccccc23)cc(OC)c1OC	-29.2%	–

SMILES	activity change, negative = inhibition	Potency
Nc1ccccc1SC(C[N+](=O)[O-])c1ccccc1 (stereo unspecified)	–	4.15 µM (active)
Cc1ccsc1-c1cc(C(=O)O)c2c(ccc3ccccc32)n1	32%	–
COc1ccc(CNC(=O)CNC(=O)c2sc3ccccc3c2Cl)cc1OC	5.71%	–
CC(C)c1c(C(=O)N/N=C/c2ccc(-c3ccccc3)cc2)nnn1-c1nonc1N	13.7%	–
Cc1ccc(NC(=O)C(CC(=O)O)C2CCCO2)c(C)c1 (stereo unspecified)	10%	–
O=C(N/N=C/c1ccoc1)c1ccc(Cl)cc1Cl	5.69%	–
O=C(COc1ccc2ccc(=O)oc2c1)NCC(O)c1ccccc1 (stereo unspecified)	18.9%	–
O=C1N=C(N2CCc3ccccc3C2)S/C1=C\c1ccc(O)cc1	–	7.38 µM (active)
CN(Cc1ccccc1)C(=O)CSc1nc2ccccc2[nH]1	15%	–
CCOc1ccc(OCC(=O)Nc2c3c(nn2C(C)(C)C)CS(=O)(=O)C3)cc1	1.09%	–
CSCc1cc(N2CCOCC2)nc(SCc2ccc(Cl)cc2Cl)n1	–	13.1 µM (active)
CC(=O)NC(CC(=O)Nc1nc(-c2ccccc2)c(C(C)=O)s1)c1ccccc1 (stereo unspecified)	-5.25%	–
COc1ccc(NC(=O)CCn2ccnc2)c(OC)c1	2.35%	–
Cc1ccc(NC(=O)COC(=O)CN2CCCCCC2=O)c(C)c1	19.1%	–
COc1cccc(N2CC(NS(=O)(=O)c3cccs3)CC2=O)c1 (stereo unspecified)	3.72%	–
CC1(C)NC(=O)N(CC(=O)N2CCN(S(=O)(=O)c3ccccc3F)CC2)C1=O	16.7%	–
O=C1[C@H]2[C@@H](c3ccc(F)cc3)N3C(=O)N(c4ccc(C(F)(F)F)cc4)C(=O)[C@@]3(Cc3ccccc3)[C@H]2C(=O)N1C1CCCCC1	–	4.65 µM (active)
CN1c2ccccc2-c2nc3ccccc3n2C1c1ccco1 (stereo unspecified)	–	11.7 µM (active)
O=C(CN1C(=O)CSC1=O)N1CCCC(Nc2ccc(F)cc2)C1 (stereo unspecified)	-15.8%	–
Cc1ccc(N(Cc2cc(=O)[nH]c3ccccc23)C(=O)CCl)cc1	–	9.28 µM (active)
CC1=C(C(N)=O)C(c2ccc(F)cc2)n2nc(CCCO)nc2N1 (stereo unspecified)	5.98%	–
NC(=O)C1CCCN(CC(=O)N2CCN(c3ccccc3)CC2)C1 (stereo unspecified)	21.6%	–

SMILES	activity change, negative = inhibition	Potency
COC(=O)c1sccc1NC(=O)c1ccc(Cl)cc1	12.9%	–
Cc1ccc(C(=O)NCC(=O)OCC(=O)NC2CCCCCCC2)cc1	-0.0814%	–
O=C1Nc2ccc(Br)cc2/C1=N/N=C/C1=C(N2CCOCC2)C(=C\c2ccccc2)/CC1	-20.2%	–
Cc1cc(C(F)F)nn1CC(=O)NC1CCCCCC1	10.4%	–
CC(C)Cc1cc(C(=O)Nc2cc(Br)ccc2O)no1	–	1.85 µM (active)
C=CCSc1nc2c(c(=O)[nH]c(=O)n2C)n1Cc1ccccc1	29.2%	–
O=C(NCc1ccco1)c1cc(-c2cccnc2)nc2ccc(Cl)cc12	–	10.4 µM (active)
O=C(NCCCN1CCCC1=O)c1cccc(S(=O)(=O)NCc2ccccc2)c1	2.77%	–
Cn1cc[n+](C)c1COc1ccc(C=O)cc1	8.97%	–
O=C(CN1C(=O)NC2(CCCCC2)C1=O)NCCc1c[nH]c2ccccc12	-11%	–
CC(Oc1cccc(Cl)c1)C(=O)NC1CC(C)(C)NC(C)(C)C1 (stereo unspecified)	4.79%	–
CCOc1cccc(-c2nnc(SCC(=O)NC3CC3)n2C)c1	-5.31%	–
COc1cc(N=Cc2c(O)c3ccccc3oc2=O)c(OC)cc1Cl	1.98%	–
O=C(O)c1ccc(S(=O)(=O)N2CCOCC2)o1	23.6%	–
Cc1cccc(-n2nc3c(c2NC(=O)c2cc4ccccc4o2)CS(=O)(=O)C3)c1	-2.93%	–
CC(OC(=O)Cc1ccc(F)cc1)C(=O)N1CCc2ccccc21 (stereo unspecified)	-0.0345%	–
CCCOc1ccc(NC(=O)C2CCCNC2=O)cc1 (stereo unspecified)	24.6%	–
CCOc1cc(NC(=O)c2ccccc2C(=O)O)c(OCC)cc1NC(=O)c1ccccc1F	–	4.15 µM (active)
